Compounds with a hit are over-represented: about 9.2% of the library has one in this group of screens.
Rab9 promoter act: activates the Rab9 promoter; Huh7 Rab9 promoter-luciferase reporter, luminescence, 24 h; Potency, µM (titrated, usually from 9.22 µM), for inactives: at the highest dose activation, negative = inhibition, most hits filed as activators; 2.8% of 320,000 active; note: % of control where 0% means no effect; nearly all actives have a fitted effect of over 60% in size
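Measured in stably transfected Huh7 cells bearing a Rab9 promoter–luciferase construct: 24 h compound treatment at 37 °C, followed by luminescence detection.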
FLuc counter: firefly luciferase modulation, counter-screen for miR-21 project | Potency, µM (top dose mostly 57.5 µM), without a hit: at the top dose activity change, negative = inhibition, usual class: inhibitors | purified FLuc, Km substrates, luminescence inhibition | 6.9% of 360,000 active;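 note: plate controls were vehicle for no effect and reference inhibitor for full effect; nearly all actives have a fitted effect of over 55% in size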
Target sequence (P08659 whole entry, looked up): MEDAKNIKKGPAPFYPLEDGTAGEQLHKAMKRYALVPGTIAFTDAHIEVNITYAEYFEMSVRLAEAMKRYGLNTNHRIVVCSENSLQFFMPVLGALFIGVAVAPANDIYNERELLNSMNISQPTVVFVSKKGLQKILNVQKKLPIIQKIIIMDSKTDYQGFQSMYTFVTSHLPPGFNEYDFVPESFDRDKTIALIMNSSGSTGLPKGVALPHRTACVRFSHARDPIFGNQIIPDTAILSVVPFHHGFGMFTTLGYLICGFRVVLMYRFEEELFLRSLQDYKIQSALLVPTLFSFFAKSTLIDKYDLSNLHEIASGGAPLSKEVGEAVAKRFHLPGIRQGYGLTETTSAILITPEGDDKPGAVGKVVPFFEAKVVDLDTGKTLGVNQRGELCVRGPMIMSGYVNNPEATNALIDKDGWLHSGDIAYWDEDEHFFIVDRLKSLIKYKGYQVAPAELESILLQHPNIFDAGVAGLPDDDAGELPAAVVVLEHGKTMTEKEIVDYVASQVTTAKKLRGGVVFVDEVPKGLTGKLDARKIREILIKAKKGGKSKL
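Purified P. pyralis luciferase, 10 nM final, with Km-level 10 uM D-luciferin and 10 uM ATP in 50 mM Tris acetate pH 7.5, 10 mM Mg acetate, 0.01% Tween-20, 0.05% BSA; 6-point qHTS titration about 60 µM downward; luminescence read.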
NPC1 promoter act: activates the NPC1 promoter | Huh7 NPC1 promoter luciferase reporter, 24 h | Potency, µM (series often up to 9.22 µM), without a hit: at the top dose activation, actives largely listed as activators | 2.4% of 320,000 active | AID 485313; note: % of control where 0% means no effect; nearly all actives have a fitted effect of over 60% in size
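Huh7 reporter cells (NPC1 promoter driving luciferase) are dosed with compound for 24 h at 37 °C, 5% CO2; luciferase detection reagent is then added and luminescence measured after 10 min at ambient temperature.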
ELG1 genotox: induces genotoxicity in HEK293T cells with luciferase-tagged ELG1; HEK293T ELG1-luciferase reporter, luminescence, 16 h; Potency, µM (series often up to 46 µM), for inactives: top-dose activity change, positive = activation, usual class: activators; 1.3% of 330,000 active; AID 504466; note: % of control where 0% means no effect; nearly all actives have a fitted effect of over 60% in size
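Luminescence read-out: rising ELG1-luciferase signal, reflecting elevated ELG1 protein under genetic stress, flags genotoxic compounds. Cells were treated for 16 hr at 37 °C before ONE-Glo detection.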
SMN2 splice enh: enhancers of SMN2 splice variant expression. HEK293 SMN2-luciferase splicing reporter, luminescence, 30-36 h. Potency, µM (top dose mostly 46.1 µM), for the others: at the highest dose activity change, positive = activation, actives largely listed as activators. 2.8% of 210,000 active; note: % of control where 0% means no effect; nearly all actives have a fitted effect of over 55% in size
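HEK293 cells carry an SMN2 minigene-luciferase reporter in which exon 7 inclusion puts luciferase in frame. Cells were seeded at 2000 cells/well, attached for 10-12 hours, then exposed to compounds for 30-36 hours at 37C before ONE-Glo luminescence.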
ELG1 DNA repair: ELG1-dependent DNA repair inhibition; HEK293T ELG1-luciferase reporter, luminescence, 16 h; DNA damage induced by 5-fluorouridine; Potency, µM (doses to about 46.1 µM), for the others: top-dose activity change, negative = inhibition, usual class: inhibitors; 2.3% of 330,000 active; note: % is set by controls: 0 for no effect and ±100 for the full control effect; nearly all actives have a fitted effect of over 55% in size
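HEK293T cells expressing luciferase-tagged ELG1 (2,000/well) received 5-Fluorouridine plus compound or DMSO for 16 hr at 37 °C. Luciferase was read by ONE-Glo luminescence after 30 min at room temperature.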
The depositor's hits bear a star; ? = inconclusive; nt = no result shown; [ ] = dose if it differs, or a comment. Calls come from the whole dose curve; as a rule, active = well fitted curve in the direction sought with a large enough effect; inconclusive = small, poorly fitted or top-dose-only effect, or another doubt; inactive = no such curve, though single readings can be large; an effect the other way counts as inactive or inconclusive. Potency is the fitted concentration of half-maximal effect.

SMILES	Rab9 promoter act	FLuc counter	NPC1 promoter act	ELG1 genotox	SMN2 splice enh	ELG1 DNA repair
O=C(COc1ccc2c(-c3ccccc3)cc(=O)oc2c1)NCC1CCC(C(=O)O)CC1 (stereo not given)	-4%	21µM*	-6%	4%	nt	6%
O=C(NCCc1ccccc1)C(=O)Nc1cccc(Br)c1	nt	0%	nt	nt	-2%	nt
CCN(CC)c1ccc2cc(-c3nnc(-c4ccncc4)o3)c(=O)oc2c1	?	?	?	?	11µM*	?
Cc1c(NC(=O)/C(C#N)=C/c2ccc(-c3ccc(Cl)cc3)o2)c(=O)n(-c2ccccc2)n1C	-1%	?	-6%	-9%	-35%	16µM*
Cc1oc2ncn(CC(C)C)c(=O)c2c1C(=O)NCCc1ccc(Cl)cc1	nt	0%	nt	nt	nt	nt
CC(C)CN1CC[C@@]2(CCCN(C(=O)c3cnccn3)C2)C1	nt	nt	nt	nt	8%	nt
O=C(/C=C/Nc1ccccc1Oc1ccccc1)c1ccco1	-4%	-26%	2%	0%	-1%	-2%
Cc1cc(NC(=O)c2cccc(C)c2[N+](=O)[O-])no1	5%	-15%	6%	5%	nt	11%
CCC(C)(C)c1ccc(OCCCC[n+]2cccc(C)c2C)c(C(C)(C)CC)c1	-30%	1%	-30%	-8%	nt	2.6µM*
O=C(CSc1ccc(-c2ccc(-n3cccn3)cc2)nn1)Nc1ccccc1F	2%	0.6µM*	13%	?	nt	?
CC(C)(C)Cc1nc(-c2ccccn2)no1	?	?	?	18µM*	?	?
NC(=O)c1ccccc1OCC(=O)Nc1ccc(Cl)c(Cl)c1	0.35µM*	0.67µM*	0.35µM*	1.2µM*	nt	?
O=C(NCCN1CCCCC1)c1ccc(Cn2c(SCc3ccccc3)nc3cccnc32)cc1	nt	12µM*	nt	nt	4%	nt
C/C(=N/NC(=O)c1ccccn1)c1ccco1	0.5µM*	5.4µM*	0.89µM*	17%	?	?
Cc1ccc(-c2nc3ccc(NS(=O)(=O)c4ccccc4)cc3[nH]2)o1	?	12µM*	4µM*	?	?	?
O=C(O)[C@@H]1[C@@H]2C[C@H]3c4[nH]c5ccccc5c4CCN3C[C@@H]2CC[C@@H]1O	nt	nt	nt	nt	-7%[20.6 µM]	nt
O=C(CCl)N1CCN(S(=O)(=O)c2ccc3c(c2)OCCCO3)CC1	-33%	3%	-5%	6%	nt	18µM*
Cc1ccc(NC(=O)c2cc(-c3cccs3)nc3ccccc23)nc1	-9%	?	-4%	-15%	nt	?
COc1ccc(/C=N/NC(=O)c2cc(-c3cccnc3)nc3ccccc23)c(OC)c1	-6%	-14%	1%	0%	-27%	4%
C=CCSc1nnc(-c2cc3c(s2)-c2ccccc2CC3)o1	?	12µM*	0%	8%	?	?
COc1ccc(-c2cn3nc(SCC(=O)Nc4ccccc4F)ccc3n2)cc1	nt	1.1µM*	nt	nt	nt	nt
CCOC(=O)c1cccc(NC(=O)CCCn2c(C)c3cnn(-c4ccccc4)c(=O)c3c2C)c1	nt	1%	nt	nt	-7%	nt
COc1ccccc1N1CCN(C(=O)c2ccc3c(c2)N(Cc2ccccc2)C(=O)c2ccccc2S3(=O)=O)CC1	nt	1%	nt	nt	-22%	nt
COc1ccc(OC)c(C2C(C(=O)Nc3ccc(C)cc3)=C(C)Nc3nnnn32)c1 (stereo not given)	nt	-5%	nt	nt	nt	nt
COc1ccc(-c2cc(C(=O)N3CCCC(C(F)(F)F)C3)c3ccccc3n2)cc1 (stereo not given)	-7%	6µM*	-1%	-6%	nt	?
SMILES	Rab9 promoter act	FLuc counter	NPC1 promoter act	ELG1 genotox	SMN2 splice enh	ELG1 DNA repair
CCOc1ccc2nc(NC(=O)CN3C(=O)NC4(CCCC4)C3=O)sc2c1	25%	6.7µM*	11%	?	nt	?
CCOc1cc(N2CCOCC2)c(OCC)cc1NC(=O)COc1ncnc2ccccc12	1%	-1%	-4%	-2%	6%	-31%
CN(c1ccc(O)cc1)c1nc(-c2ccccc2)cs1	?	?	2.2µM*	?	?	?
COc1ccc(NS(=O)(=O)c2ccc3nc(COc4cccc5ccccc45)[nH]c3c2)cc1	-1%	0%	-1%	-10%	-15%[1.84 µM]	23µM*
Fc1cccc2sc(N3CCOCC3)nc12	21%	?	13%	14%	?	?
CC(On1c(-c2ccccc2)nc2ccc(Cl)cc21)C(=O)O (stereo not given)	9%	?	-3%	6%	8%	?
Cc1nc(N)sc1-c1csc(Nc2cccc(O)c2)n1	4%	11µM*	3.5µM*	?	nt	-27%
COc1ccc(N(CCCN2C(=O)c3cccc4cccc(c34)C2=O)C(=O)c2cccc(OC)c2)cc1	-9%	-2%	-1%	-4%	-21%	18µM*
O=C(Nc1nccs1)c1ccc(COc2c(F)c(F)cc(F)c2F)o1	2%	0%	24%	7%	nt	?
CN(Cc1cnn(Cc2ccccc2)c1)C(=O)c1cccc(S(=O)(=O)N2CCOCC2)c1	-15%	4%	-20%	-1%	nt	-21%
CN(C(=O)COC(=O)Cn1cnc2ccccc21)C1CCCCC1	nt	nt	nt	0%	nt	-13%
COc1ccccc1OCC(=O)N/N=C1\CCc2ccccc21	2.8µM*	21µM*	26%	8.2µM*	nt	?
CC(=O)Nc1cc2c(s1)c1cnn(Cc3ccccc3F)c(=O)c1n2C	-2%	6%	1%	nt	nt	nt
CCCCN(C)CC(O)Cn1cc(/C=C/C(=O)c2ccc(OCC)cc2)c2ccccc21 (stereo not given)	-4%	17µM*	-1%	0%	-83%	11%
Cc1ccc(Cn2c(-c3ccccc3)nc3ccccc32)cc1	nt	?	nt	nt	-17%	nt
CNC(=O)c1ccc(NC(=O)C2CCN(c3ncnc4sc(C)c(C)c34)CC2)cc1	2%	1%	7%	-21%	nt	9.2µM*
CCN1C(=O)c2ccccc2S(=O)(=O)c2ccc(C(=O)NCc3ccccc3)cc21	nt	-2%	nt	nt	23%	nt
CCCC(=O)Nc1cccc(-c2cn3cccnc3n2)c1	-4%	-19%	4%	9%	7%	?
Cc1ccc(CNC(=O)c2cccc3c2C(=O)c2ccc(N4CCCCC4)cc2S3(=O)=O)cc1	2%	?	13%	-1%	nt	?
O=C(COC(=O)CCN1C(=O)/C(=C\C=C\c2ccccc2)SC1=S)Nc1cc(F)ccc1F	-7%	13µM*	-2%	3%	-14%	?
COc1ccccc1CC(=O)Nc1ccc(NC(=O)c2cccs2)cc1	15%	1%	1%	15%	nt	28%
CCc1noc(C)c1C(=O)Nc1nc2ccc(S(C)(=O)=O)cc2s1	4%	2.4µM*	22%	15%	nt	?
